Measurements as given in PubChem BioAssay (NCATS).
Records with an inconclusive call do not appear. A number with no mark means an inactive call. Calls follow the shape of the dose curve; as a rule, active = well fitted inhibition curve with a large enough effect; inconclusive = small, poorly fitted or top-dose-only effect; inactive = flat fitted curve, though single readings scatter.

Biological target: Aldehyde dehydrogenase, mitochondrial (Homo sapiens) (UniProt P05091)
Test: qHTS for Inhibitors of the Aldehyde Dehydrogenase Family (ALDH2) Primary screen (AID 2061308);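 also: plate controls were vehicle for no effect and reference inhibitor for full effect; nearly all actives have a fitted effect of over 55% in size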
Settings: ALDH2 enzyme inhibition qHTS, 1536-well; series mostly up to 56 µM; activity change, negative = inhibition: at the top concentration

Row | SMILES | activity change, negative = inhibition
1 | c1cc2c3c(cccc3c1)NC(c1ccc3c(c1)OCO3)N2 | 5.41%
2 | O=C(O)c1ccc(O)c2ncc(NCC3CCCN(CCc4ccccc4)C3)cc12 (stereo not given) | 8.8%
3 | COc1ccc(C(=O)NC(c2ccco2)c2cc(Cl)c3cccnc3c2O)cc1 (stereo not given) | -9.43%
4 | COc1cccc(-c2nc(-c3cccc(C(=O)O)c3)no2)c1 | -7.16%
5 | CCCCN(C)C(=O)Cn1nc(-c2ccc(C(C)=O)cc2)ccc1=O | 18.8%
6 | C/C(=C\c1ccccc1)C1Nc2cccc3cccc(c23)N1 | -7.06%
7 | CCOc1ccc(CCNC(=O)c2ccccn2)cc1OCC | 0.0283%
8 | Fc1ccccc1-c1nc(-c2ccccc2)no1 | 6.94%
9 | CN1CCN(c2ccc(-c3cc(O)c4ncccc4c3)cc2)CC1 | -0.93%
10 | Cn1c2cc(Br)sc2c2cnn(Cc3c(F)cccc3Cl)c(=O)c21 | -0.603%
11 | Cc1ccnc(NC(=S)N2CCN(c3ccc(C#N)cc3)CC2)c1 | -11.4%
12 | C=C1CC[C@@H]2[C@](C)(CO)[C@H](O[C@@H]3O[C@H](CO)[C@@H](O)[C@H](O)[C@H]3O)CC[C@@]2(C)[C@@H]1C/C=C1/C(=O)OC[C@H]1O | -8.82% [at 28 µM]
13 | O=C(Nc1cncc(-c2ccncc2)c1)c1cccs1 | -7.32%
14 | CCc1ccc(NC(=O)C(=O)NNC(=O)c2cccs2)cc1 | -22.2%
15 | COc1cc(OC)c(C(CC(=O)N2CC(C)CC(C)C2)c2ccc3c(c2)OCO3)c(OC)c1 (stereo not given) | -22.1% [at 114 µM]
16 | CNc1nc(Nc2ccc(C(=O)N3CCOCC3)cc2OC)nc2[nH]cc(Cl)c12 | -15.5%
17 | N#Cc1cccc(CSc2nc3ncc(Br)cc3[nH]2)c1 | -14.3%
18 | C=C1CCC2C(C)(CO[C@@H]3O[C@H](CO)[C@@H](O)[C@H](O)[C@H]3O)C(O)CCC2(C)C1C(=O)CC1=CCOC1=O (stereo not given in full) | -5.21% [at 28 µM]
19 | COc1cc(N2CCOCC2)ccc1Nc1ncc(Cl)c(Nc2ccccc2NS(C)(=O)=O)n1 | -6.33%
20 | C=C1/C(=C/C=C2\CCC[C@]3(C)[C@@H]([C@H](C)/C=C/[C@@H](C)C(C)C)CC[C@@H]23)C[C@@H](O)C[C@@H]1O | -3.16%

Row | SMILES | activity change, negative = inhibition
21 | FC(F)(F)c1ccc(N2CCN(C(=S)Nc3ccccn3)CC2)cc1 | -4.27%
22 | Cc1ccc(C2Nc3cccc4cccc(c34)N2)s1 | -22.9%
23 | CN(C)C1CCN(Cc2cc(COCc3ccccc3)c3cccnc3c2O)C1 (stereo not given) | -3.83%
24 | O=C(NCCc1ccc(O)c(O)c1)c1cc2sccc2n1Cc1ccccc1 | -24%
25 | Cc1ccc(-c2cc(C(=O)Nc3ccccn3)c3ccccc3n2)cc1C | 2.57%
26 | FC(F)(F)c1ccccc1-c1nc(NCc2ccc(-c3cccnc3)cc2)c2sccc2n1 | -0.0639%
27 | Cc1ccc(Nc2c(F)cccc2Cl)c(CC(=O)O)c1 | -11.5%
28 | O=C(O)c1cccc(-c2noc(-c3cccc(F)c3)n2)c1 | 1.81%
29 | CN(C(=O)OC(C)(C)C)c1ccc(-c2nc3ccccc3s2)cc1 | -1.52%
30 | CN(C)c1ccc(-c2nc3ccccc3s2)cc1 | 5.91%
31 | COc1ccc(-c2ccc3c(N4CCOCC4)nc(N4CC(C)OC(C)C4)nc3n2)cc1CO (stereo not given) | 1.87%
32 | Cc1ccnc(NC(=S)N2CCc3cccc(C(F)(F)F)c3C2)c1 | -16%
33 | C=C1/C(=C/C=C2\CCC[C@]3(C)[C@@H]([C@H](C)/C=C/C(=O)C4CC4)CC[C@@H]23)C[C@@H](O)C[C@@H]1O | -12.1%
34 | COc1ccc(/C=C(\C)C2Nc3cccc4cccc(c34)N2)cc1 | -9.51%
35 | CC(=O)c1ccc(N2CCN(C(=O)c3ccc4c(c3)CCC(=O)N4)CC2)cc1 | 51.2%
36 | CCC(=O)NC(c1cc(Cl)c2ccccc2c1O)C1CC1 (stereo not given) | -25.3%
37 | Cc1ccc(-c2ccc(=O)n(CC(=O)NCCc3ccccc3)c2)cc1 | -0.605%
38 | O=C(O)c1ccc(-c2noc(-c3ccc(F)cc3)n2)cc1 | 3.47%
39 | O=C(NO)c1cnc(N2CCN(S(=O)(=O)c3ccc4ccccc4c3)CC2)nc1 | 13.3% [at 28 µM]
40 | Cc1cc(NCc2ccc(-c3cccnc3)cc2)nc(-c2ccccc2C(C)C)n1 | 45.3%
